# Hit rate of the full screen: of about 52,000 compounds, about 4,300 (8.3%) were called active. No stated cut-off is given here; in the data, active means survival mostly below about 52% (no sharp cut-off); inactive means mostly above about 56%. This excerpt belongs to a sample that is enriched for actives.
# Test system: DeltatarO mutant
# Assay: growth inhibition of S. aureus wild type versus tarO mutant, primary screen, teichoic acid synthesis inhibitors, RN4220, OD600 (AID 463173)
# Conditions: OD600, 18 h, hits give low values, screened at 18.75 µg/mL (by protocol)
row,SMILES,survival
1,Cc1ccc(NC(=O)Nc2ccc3snnc3c2)cc1C,66% (inactive)
2,O=C(OCCN1CCOCC1)c1ccccc1,88% (inactive)
3,COc1ccc(OCc2nc(-c3ccc(OC)c(OC)c3)no2)cc1,61% (inactive)
4,CCOC(=O)c1cc2c(ccn2-c2ccc(F)cc2)n1CC(=O)N1C(C)CCCC1C (centres undefined),103% (inactive)
5,COc1ccccc1NC(=O)NC1(C(=O)N2CCCCC2)CCCCC1,85% (inactive)
6,Clc1ccc(CSc2nc3ncccc3[nH]2)cc1,71% (inactive)
7,CCCN(C(=O)c1cc2c(s1)-c1ccccc1SC2)c1ccccc1F,1% (active)
8,Cc1ccc(C(=O)Nc2cccc(-c3nc4cccnc4s3)c2C)cc1,111% (inactive)
9,CCc1ccccc1N(C)C(=O)c1cc2c(s1)-c1c(C)cccc1OC2,60% (inactive)
10,Cc1ccc(-c2nnc(SC(C)C)n2-c2ccccc2)cc1,100% (inactive)
11,CCOc1ccccc1NC(=O)Cn1c(=O)n(CC(=O)NCc2ccccc2Cl)c(=O)c2sccc21,154% (inactive)
12,CS(=O)(=O)N1CCC(N2CCN(Cc3ccccc3)C(=O)C2=O)CC1,91% (inactive)
13,O=C(CSc1nccn1Cc1ccc(Cl)cc1)Nc1nc2ccccc2s1,32% (active)
14,COc1ccccc1CC(=O)Nc1ccc2nc(Nc3cccc(Cl)c3)cc(C)c2c1,144% (inactive)
15,Cc1ccc(-c2onc(C)c2C)cc1S(=O)(=O)NC1CCC(C)CC1 (centres undefined),82% (inactive)
16,COC(=O)CSc1nc(-c2ccccc2)cc(C(F)(F)F)n1,88% (inactive)
17,O=C(Nc1ccc(OC(F)(F)F)cc1)C(NS(=O)(=O)c1cccc2nsnc12)c1ccccc1 (centres undefined),56% (inactive)
18,CCN(c1ccc(Cl)cc1)S(=O)(=O)c1nnc(NC(=O)C2CCCCC2)s1,74% (inactive)
19,COc1ccc(Br)c(C(=O)Nc2cc3c(cc2N2CCOCC2)n(C)c(=O)n3C)c1,82% (inactive)
20,O=C(COC(=O)c1ccccn1)Nc1ccccc1,101% (inactive)
21,O=C(c1ccccc1)N1CCC(c2nc3c(nnn3Cc3ccccc3)c(=O)[nH]2)CC1,13% (active)
22,Cc1ccc(NS(=O)(=O)c2c(C)nc3sc(C)cn3c2=O)c(C)c1,83% (inactive)
23,CCc1ccc(-c2nc(CSCC(=O)NCc3ccc(C)cc3)c(C)o2)cc1,-3% (active)
24,O=S(=O)(NC1CCCC1)c1ccc(Br)cc1,93% (inactive)

row,SMILES,survival
1,CCCC(=O)N(c1ccc2oc(-c3ccccc3)c(C(=O)OCC)c2c1)S(=O)(=O)c1ccc(C)cc1,140% (inactive)
2,O=C(Nc1ccc(Cl)cc1)N1CCN(c2ccc3nnc(-c4ccccc4)n3n2)CC1,72% (inactive)
3,CCOC(=O)c1ccc(NC(=O)c2cn(-c3ccccc3)nc2-c2ccc(Br)cc2)cc1,70% (inactive)
4,Cc1ccccc1NC(=O)/C(C#N)=C/c1ccc(Cl)cc1Cl,32% (active)
5,COc1ccc(N=Nc2c(N)n[nH]c2N)cc1,1% (active)
6,CCOC(=O)c1ccccc1NC(=O)Cn1nnc2sc3c(c2c1=O)CCCC3,63% (inactive)
7,COc1cccc(CC(=O)Nc2ccc(-c3nc4ccccc4s3)cc2Cl)c1,69% (inactive)
8,O=C(Nc1ccc(Cl)cc1Cl)c1cc(S(=O)(=O)N2CCCCCC2)ccc1F,76% (inactive)
9,COc1cc(-c2noc(CSc3nc(-c4ccc(F)cc4)cc(=O)[nH]3)n2)cc(OC)c1OC,69% (inactive)
10,C=CCc1ccccc1OCC(O)CN1CCN(c2ccccc2)CC1 (centres undefined),83% (inactive)
11,Cc1cc2ncn(CCCCOc3ccccc3)c2cc1C,-4% (active)
12,CCOC(=O)c1ccc(NC(=O)c2c(-c3c(F)cccc3Cl)noc2C)cc1,59% (inactive)
13,Cc1ccc(S(=O)(=O)N2CCN(Cc3ccc4c(c3)OCO4)CC2)cc1,70% (inactive)
14,CCOc1ccccc1N1CC(c2nc3ccccc3n2CCCOc2ccccc2)CC1=O (centres undefined),68% (inactive)
15,Cc1ccc(-c2nc(S(=O)(=O)c3ccccc3)c(N3CCN(c4ccccc4)CC3)o2)cc1,102% (inactive)
16,CCC(C)NC(=O)Cn1c(=O)n(CCCC(=O)NCc2ccc(C)cc2)c(=O)c2ccccc21 (centres undefined),94% (inactive)
17,COc1ccc(NC(=O)CSc2nnc3scc(-c4ccc(Cl)cc4)n23)cc1,95% (inactive)
18,COc1ccc(CNc2oc(COc3cccc(C)c3)nc2C#N)cc1,40% (active)
19,CCCc1ccc(C2Sc3ccccc3NC3=C2C(=O)c2ccccc23)cc1 (centres undefined),94% (inactive)
20,COc1ccc(CCNC(=O)C(=O)NCC(c2cccs2)S(=O)(=O)c2ccc(C)cc2)cc1 (centres undefined),69% (inactive)
21,COc1ccc(-c2csc(NC(=O)C(C)C)n2)cc1,84% (inactive)
22,COc1ccccc1N1CCN(C(=O)c2cc(-c3ccc(F)cc3)on2)CC1,46% (inactive)
23,COc1ccc(NC(=O)c2cc3c(=O)n(Cc4ccco4)ccc3nc2C)c(OC)c1,81% (inactive)
24,CCOc1ccc(S(=O)(=O)Nc2cc3c(C(=O)OCc4ccccc4)c(C)oc3c3ccccc23)cc1,94% (inactive)

row,SMILES,survival
1,Cc1ccccc1Nc1c(-c2c[nH]c3ccccc23)nc2cccc(C)n12,144% (inactive)
2,O=C(NCc1ccccc1)c1ccc(CSc2nc3cccnc3n2Cc2cccc(F)c2)cc1,101% (inactive)
3,CC(C)(C)c1ccc(CN(Cc2ccco2)Cc2nnnn2C2CCCCC2)cc1,105% (inactive)
4,Cc1cnn(Cc2ccccc2)c1N,98% (inactive)
5,COc1ccc(CCNC(=O)c2c(O)nc3c(C)cccn3c2=O)cc1OC,91% (inactive)
6,Cc1ccccc1CNC(=O)CN1C(=O)CSc2ccc(S(=O)(=O)N(C)C)cc21,78% (inactive)
7,COc1ccc(C(=O)N/C(=C\c2cn(S(=O)(=O)N(C)C)c3ccccc23)C(=O)NCCCn2ccnc2)cc1,85% (inactive)
8,Cc1cccc(CSc2nc3c(c(=O)[nH]2)CCC3)c1,69% (inactive)
9,COc1ccc(-n2nc3c(N4CCC(C(=O)NCCc5ccccc5)CC4)nnc(C)c3c2C)cc1,85% (inactive)
10,CN(Cc1ccc(F)cc1)S(=O)(=O)c1nnc(NC(=O)c2ccccc2)s1,102% (inactive)
11,Cc1ccccc1C(=O)Nc1c(C(=O)Nc2cccc(F)c2)oc2ccccc12,46% (active)
12,Cc1cc2oc(C(=O)Nc3ccc(S(=O)(=O)N4CCCCCC4)cc3)cc(=O)c2cc1C,42% (active)
13,CCn1c(CC2C(=O)N(C)c3ccc(Br)cc32)nc2ccccc2c1=O (centres undefined),70% (inactive)
14,O=C(CCCc1nc(-c2ccc(Cl)cc2)no1)NCc1ccco1,54% (inactive)
15,Cc1ccc(-c2ccc(=O)n(CC(=O)NCCc3ccccc3)n2)cc1,57% (inactive)
16,O=C(Nc1nnc(S(=O)(=O)N2CCCc3ccccc32)s1)c1ccccc1,27% (active)
17,CCCN(CCC)CCCNC(=O)Cn1ncc2c3ccccc3n(Cc3ccc(F)cc3)c2c1=O,91% (inactive)
18,Cc1ccc(CCNC(c2ccc(F)cc2)c2nnc(-c3ccccc3Cl)o2)cc1 (centres undefined),-8% (active)
19,O=C(Nc1ccc(Cl)c(-c2nc3ccccc3o2)c1)c1ccc(-c2cccc([N+](=O)[O-])c2)o1,37% (active)
20,CCc1ccc(NC(=O)CSc2cn(CC(=O)N3CCCC3)c3ccccc23)cc1,97% (inactive)
21,O=C(c1ccc2c(c1)N(Cc1ccccc1F)C(=O)c1ccccc1S2(=O)=O)N1CCCCCC1,73% (inactive)
22,CC(=O)c1ccccc1OCC(O)Cn1c(CO)nc2ccccc21 (centres undefined),59% (inactive)
23,Cc1c(C(=O)Nc2ccc(Br)cc2F)oc2ccc(S(=O)(=O)N3CCCCC3)cc12,78% (inactive)
24,COCC(=O)NC1CCN(Cc2nnnn2Cc2ccc3c(c2)OCO3)CC1,87% (inactive)

row,SMILES,survival
1,Cc1cc(C)n2c(Nc3ccccc3)c(-c3ccccc3)nc2n1,72% (inactive)
2,COC(=O)C1C(=O)C2=C(CC1C)Nc1ccccc1NC2c1cc(F)ccc1F (centres undefined),82% (inactive)
3,CCc1cccc(Nc2c3c(nc4ncnn24)CCC3)c1,95% (inactive)
4,Cc1cc(C)cc(NC(=O)C(Cc2ccccc2)NS(=O)(=O)c2ccc3c(c2)CCC(=O)N3)c1 (centres undefined),77% (inactive)
5,O=C(NCC(c1cccnc1)N1CCc2ccccc21)c1ccc(Cl)cc1 (centres undefined),52% (inactive)
6,Cc1cc(C)nc(-n2nc(C)c3c2N(C)C(=O)CC3c2ccc(Cl)cc2)n1 (centres undefined),73% (inactive)
7,CCCN1C(=O)CC(C(=O)OC)=C1C,81% (inactive)
8,O=C(CCCc1nc(-c2ccccc2)no1)Nc1cc(C(F)(F)F)cc(C(F)(F)F)c1,19% (active)
9,CCCn1c(SCc2nc(-c3ccccc3C)no2)nnc1-c1ccc(Cl)cc1,47% (inactive)
10,Cc1cccc2sc(N(Cc3cccnc3)C(=O)Cc3ccccc3)nc12,81% (inactive)
11,CCCN(C(=O)c1cc2c(=O)oc3ccccc3c2s1)c1ccc(CC)cc1,31% (active)
12,CCOC(=O)c1cc(NC(=O)c2ccc(Cl)cc2)c(=O)n2c1oc1ccccc12,34% (active)
13,CCOc1ccc(CCNC(=O)CN2C(=O)c3cccnc3Oc3ccc(C)cc32)cc1OCC,67% (inactive)
14,Cn1c(=O)sc2cc(NS(=O)(=O)c3ccc(C(C)(C)C)cc3)ccc21,92% (inactive)
15,Cc1cccc(-n2nc(C)c(C(=O)N3CCN(c4ccccc4)CC3)c2-n2cccc2)c1,66% (inactive)
16,Cc1ccc(C(=O)Nc2nnc(S(=O)(=O)N(C)Cc3ccco3)s2)cc1,39% (active)
17,CC(=O)Nc1nonc1-c1nnc(SCC(=O)Nc2ccc(C)c(Cl)c2)n1-c1ccccc1,49% (inactive)
18,CCOC(=O)c1ccc(NS(=O)(=O)c2ccc3c(c2)CCN3C(=O)CC)cc1,79% (inactive)
19,COc1ccc(-c2noc(CC(=O)N(C)c3cccc(C)c3)n2)cc1,68% (inactive)
20,CC(=O)Nc1nonc1-c1nnc(SCC(=O)Nc2cc(C)cc(C)c2)n1-c1ccccc1,50% (inactive)
21,CCN1CCOC(=O)C1CC(=O)Nc1ccc(C(C)=O)cc1 (centres undefined),59% (inactive)
22,CCCC(=O)n1nc(-c2cccnc2)nc1NCc1ccccc1,81% (inactive)
